Most compounds without a hit are left out; they make up all but 11% or so of the library.
BAZ2B block: inhibitors of human BAZ2B bromodomain. 360,000 tested, 4.4% active. AlphaScreen BAZ2B-H3K14Ac peptide displacement. AID 504333. Potency, µM (top dose mostly 114 µM), without a hit: top-dose activity change, negative = inhibition, hits mostly inhibitors. Q9UIF8; further: on the % scale 0 is the no-effect control and ±100 the full control effect; nearly all actives have a fitted effect of over 60% in size
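BAZ2B 50 nM plus b-H3(5-23)K14Ac 50 nM, PBS pH 7.4/0.01% Tween-20, 30 min RT; compound added (max 110 uM), 30 min RT; streptavidin donor/Ni-chelate acceptor beads 10 ug/mL final, 20 min dark; AlphaScreen read.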
JMJD2A Tudor: blocks the human JMJD2A Tudor domain | O75164 | AlphaScreen JMJD2A-Tudor / H3K4me3 peptide binding | Potency, µM (doses to about 114 µM), for inactives: at the top dose activity change, negative = inhibition, most hits filed as inhibitors | 390,000 tested, 4.4% active; further: on the % scale 0 is the no-effect control and ±100 the full control effect; nearly all actives have a fitted effect of over 50% in size
L3MBTL1 inh: L3MBTL1 (human) inhibition; AID 485360; 230,000 tested, 0.66% active; Potency, µM (series often up to 57.1 µM), for inactives: at the top dose activity, negative = inhibition, most hits filed as inhibitors; Q9Y468; AlphaScreen L3MBTL1–H3K9me1 peptide binding; further: on the % scale 0 is the no-effect control and ±100 the full control effect; nearly all actives have a fitted effect of over 60% in size
Target sequence (Q9Y468 whole entry, looked up): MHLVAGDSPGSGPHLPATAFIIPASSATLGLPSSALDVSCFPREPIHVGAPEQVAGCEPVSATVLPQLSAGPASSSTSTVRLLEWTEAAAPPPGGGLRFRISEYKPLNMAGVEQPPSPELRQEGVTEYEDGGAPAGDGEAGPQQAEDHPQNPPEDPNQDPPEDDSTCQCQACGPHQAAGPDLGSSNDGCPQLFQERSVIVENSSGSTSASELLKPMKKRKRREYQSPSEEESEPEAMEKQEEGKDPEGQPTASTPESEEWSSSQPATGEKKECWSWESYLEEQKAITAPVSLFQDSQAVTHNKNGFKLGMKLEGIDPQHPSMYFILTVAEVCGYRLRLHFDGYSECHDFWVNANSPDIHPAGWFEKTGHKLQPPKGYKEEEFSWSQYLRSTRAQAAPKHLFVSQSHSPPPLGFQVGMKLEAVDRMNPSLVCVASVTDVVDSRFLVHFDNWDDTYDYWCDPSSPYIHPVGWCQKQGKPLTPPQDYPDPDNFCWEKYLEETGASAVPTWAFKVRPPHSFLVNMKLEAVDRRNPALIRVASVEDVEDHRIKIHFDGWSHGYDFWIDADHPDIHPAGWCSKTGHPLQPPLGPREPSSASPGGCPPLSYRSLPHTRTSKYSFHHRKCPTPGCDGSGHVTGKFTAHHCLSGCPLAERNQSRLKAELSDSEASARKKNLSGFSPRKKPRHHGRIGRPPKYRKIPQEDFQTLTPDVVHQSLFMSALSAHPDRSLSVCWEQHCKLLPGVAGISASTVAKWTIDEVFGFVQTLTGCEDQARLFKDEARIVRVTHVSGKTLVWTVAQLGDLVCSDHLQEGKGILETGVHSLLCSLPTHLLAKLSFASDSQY
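Read-out is AlphaScreen signal from streptavidin donor and nickel chelate acceptor beads (10 ug/mL final each) bridging L3MBTL1 (50 nM) and biotinylated K9-monomethylated H3(1-15) peptide (75 nM), after 30 min compound exposure at room temperature.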
G9a inh: G9a (human) methyltransferase inhibition. 350,000 tested, 8.8% active. G9a H3K9 monomethylation, AlphaScreen, 2 h. AID 504332. Potency, µM (series often up to 102 µM), for inactives: top-dose activity, negative = inhibition, actives largely listed as inhibitors; further: on the % scale 0 is the no-effect control and ±100 the full control effect; nearly all actives have a fitted effect of over 75% in size
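Chemiluminescent proximity detection of H3K9 monomethylation, read after 10 min bead incubation in the dark. Reaction: 20 nM G9a, 500 nM biotin-H3K9 peptide, 20 uM SAM cofactor, 2 h, room temperature, following 15 min enzyme-compound preincubation.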
HP1b binding inh: blocks HP1-beta chromodomain binding to methylated histone tails; P83916; AlphaScreen HP1-beta / biotin-H3K9me3 peptide binding; Potency, µM (highest dose often 114 µM), without a hit: top-dose activity change, negative = inhibition, actives largely listed as inhibitors; 390,000 tested, 0.56% active; further: nearly all actives have a fitted effect of over 70% in size
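AlphaScreen: HP1-beta (50 nM) preformed 30 min with biotin-H3(1-18)K9me3 peptide (50 nM) in PBS pH 7.4, 0.01% Tween-20. Compound added for 30 min at RT, then streptavidin donor/nickel chelate acceptor beads (10 ug/mL) for 30 min.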
Starred values were filed as active, the others as inactive; ? = inconclusive; nt = no result shown; [ ] = remark or other dose. The call rests on the fitted dose curve; in most records, active means well fitted inhibition curve with a large enough effect; inconclusive means small, poorly fitted or top-dose-only effect; inactive means no such curve, though single readings can be large or run the other way. Potency means the concentration at half of the fitted maximal effect.

SMILES	BAZ2B block	JMJD2A Tudor	L3MBTL1 inh	G9a inh	HP1b binding inh
Nc1c(C(=O)N2CCCCC2)sc(=S)n1-c1ccccc1	?	50µM*	-6%	?	14µM*
Cc1nn(-c2ccc(F)cc2)c(Cl)c1C(=O)NCC1CCCO1 (centres undefined)	9%	-3%	2%	8%[59 µM]	20%
CC(C)=NOc1nc(N(C)C)nc(N2CCOCC2)n1	-14%	56µM*	-6%	27%	-1%
COc1ccc(C(C(=O)NC(C)(C)C)N(CCc2ccccc2)C(=O)CCC(=O)Nc2cc(C)on2)cc1 (centres undefined)	-3%	-25%	nt	-6%	2%
COc1ccc(C(=O)N(Cc2ccc(C(C)C)cc2)C2CCS(=O)(=O)C2)cc1 (centres undefined)	-16%	-18%	nt	1%[59 µM]	46%
COc1cc(/C=C(\CC(=O)O)c2nc3ccccc3s2)cc(OC)c1O	-26%	16µM*	-9%	14µM*	12%
Cc1ccc(C(=O)NCC(=O)OC(C)C(=O)Nc2ccc(N(C)C)cc2)cc1C (centres undefined)	?	?	nt	25µM*	?
CC(C)OCCCn1c(=O)c2ccccc2n2c(CCC(=O)O)nnc12	-35%	-11%	nt	2%	16%
Cc1ccc2c(nc3s/c(=C\c4ccc(-c5ccccc5C(=O)O)o4)c(=O)n32)c1C	56µM*	?	nt	18µM*	-18%
Cc1cc(C)n2nc(-c3ccc(Cl)cc3)cc2n1	12%	4%	nt	59%	54%
CN1c2ccccc2C(=O)N2CCc3c([nH]c4ccccc34)C21 (centres undefined)	nt	-12%	nt	nt	-5%
Cc1cc(C)n2c(=S)[nH]nc2n1	40µM*	?	-2%	1.1µM*	8.9µM*
COc1ccc(-c2nnc3n2N=C(c2c(OC)cccc2OC)CS3)c(OC)c1	nt	-10%	nt	nt	nt
CNc1nc(-c2c(C)[nH]c3ccc(OC)cc23)cs1	50µM*	?	nt	40µM*	-3%
Cc1ccc(-c2nnn3c2nc(NCC(C)c2ccccc2)c2ccccc23)cc1 (centres undefined)	4%	6%	nt	4%[59 µM]	51%
Cc1c(OCC(=O)NC(Cc2ccc(Cl)cc2)C(=O)O)ccc2c1oc(=O)c1ccccc12 (centres undefined)	56µM*	-30%	nt	-1%[12.7 µM]	14%
C[n+]1ccccc1/C=C/c1c(F)cccc1F	8.9µM*	?	-1%	25µM*	15%
N=c1n(CC(=O)c2ccc([N+](=O)[O-])cc2)c2ccccc2n1Cc1ccc(Cl)cc1	-30%	-29%	13%	?	3%
CCOc1cccc(C(=O)Nc2ccc(N(CC)CC)cc2)c1	40µM*	25µM*	?	8.9µM*	?
COc1cccc(OCCOCCOc2ccc(C)cc2[N+](=O)[O-])c1	31%	-11%[57.1 µM]	13%	15%[59 µM]	143%
O=C(NC(=S)Nc1ccc(N2CCOCC2)cc1)c1ccccc1	?	?	-14%	4.5µM*	?
C=C(C)C(=O)Nc1cccc(C2=NOC3(C2)C[C@H](C(N)=O)N(C(=O)c2ccccc2)C3)c1 (some centres undefined)	45µM*	22µM*	nt	?	?
CCCCCCCCCCCCCCCCCCCCCC(=O)Nc1ccn([C@@H]2O[C@H](CO)[C@@H](O)[C@@H]2O)c(=O)n1	nt	nt	nt	0%[12.7 µM]	nt
COc1cccc(NS(=O)(=O)c2ccc3[nH]cc(C(=O)NC(C)c4ccccc4)c(=O)c3c2)c1 (centres undefined)	nt	?	nt	-51%[59 µM]	-2%
CCn1cc(C(=O)N2CCN(c3cc(C)ccc3C)CC2)c(=O)c2cc(S(=O)(=O)N3CCCCC3)ccc21	nt	-17%	nt	4%[59 µM]	-5%
SMILES	BAZ2B block	JMJD2A Tudor	L3MBTL1 inh	G9a inh	HP1b binding inh
O=c1[nH]c(-c2ccccn2)nc(C(F)(F)F)c1Br	28µM*	18µM*	?	14%	1%
Cc1ccc(NC(=O)NCc2c(-n3cccc3)sc3c2CCCC3)c(Cl)c1	?	-6%	nt	-4%[59 µM]	35%
Cc1ccc(-c2noc(-c3cccnc3NCc3ccco3)n2)cc1	-2%	-4%	nt	-31%[59 µM]	46%
COc1ccc(NC(=O)C2CCN(S(=O)(=O)c3cccc4nonc34)CC2)cc1	2%	6%	nt	45µM*	27%
CN(CCOCCOc1ccc(F)cc1)Cc1ccccc1	79µM*	13µM*	-4%	?	?
O=c1c2ccccc2cnn1Cc1ccc(Cl)c(Cl)c1	66%	52%	nt	20%	61%
CCc1cccc(C)c1NC(=O)c1ccc2c(c1)CCN2S(=O)(=O)c1ccc(Cl)cc1	0%	-20%	nt	-1%[59 µM]	14%
COc1ccc(-c2[nH]c(-c3cccc(OC)c3)nc2SCC(=O)Nc2ccc3c(c2)OCO3)cc1	?	?	nt	10µM*	?
CCCC(c1nnnn1CC1CCCO1)N1CCN(c2ccccc2)CC1 (centres undefined)	?	-1%	0%	56µM*	42%
CCC1CSC(Nc2ccc(C(=O)/C=C/c3ccc(Oc4ccccc4)cc3)cc2)=N1 (centres undefined)	?	?	-6%	?	-2%
CCn1c(COc2ccc(=O)n(-c3ccccc3)n2)n[nH]c1=S	-2%	20µM*	2%	25µM*	40%
CC/C(C)=N\N=C\c1c(O)n(CC)c2cc(C3=NNC(=O)CC3)ccc12	-25%	-34%	2%	8.9µM*	17%
Cc1oc(-c2ccc(C(=O)NCc3ccc(Cl)cc3)cc2)nc1CS(=O)(=O)c1ccccc1	-24%	-26%	nt	?	11%
Cc1ccc(NC(=O)[C@H](Cc2ccccc2)NC(=O)[C@@H]2Cc3ccccc3CN2)c(C)c1	-20%[57.1 µM]	-12%	nt	35µM*	34%
CCN(CC)c1ccc(/C=N/N2CCN(Cc3cccc4ccccc34)CC2)c(O)c1	?	7.1µM*	-8%	3%[2.33 µM]	?
COc1ccc(N/N=C(\C#N)C(=O)NCCc2ccc(OC)c(OC)c2)cc1	?	?	-10%	22µM*	10%
CC1CCCC(C)N1c1nnc(N)s1 (centres undefined)	-16%	-10%	-2%	18µM*	42%
Cc1ccc(S(=O)(=O)n2nc(-c3ccccc3)nc2NCc2ccccc2Cl)cc1	5%	20%	nt	15%[59 µM]	51%
CCCOc1ccc(N2C(=O)CC(N3CCC(C(=O)OCC)CC3)C2=O)cc1 (centres undefined)	-1%	-21%	7%	50µM*	29%
COc1ccc(C2C(C(=O)c3ccco3)=C(O)C(=O)N2CCc2ccccc2)cc1OC (centres undefined)	-35%	79µM*	-6%	50µM*	-6%
Cc1nnc(NC(=O)COc2ccc3c(C)cc(=O)oc3c2)s1	?	-22%	nt	8.9µM*	6%
CCOc1ccc(-n2c(CCC(=O)O)ccc2-c2ccc(Br)cc2)cc1	40µM*	?	nt	10µM*	?

Source: PubChem (National Center for Advancing Translational Sciences (NCATS))
